# KKLEB tox: counter-screen for CF NF-kB inhibitors: cytotoxicity; 360,000 tested, 0.36% active; KKLEB CF airway cells viability, ATPlite luminescence, overnight; active compounds read low; cells stimulated with P. aeruginosa culture filtrate; activity change (cytotoxicity), % at 5 µM; AID 602141;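 active = corrected activity change at or below -50% at 5 µM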
# CF NFkB block: cystic fibrosis NF-kB activation inhibition; inhibition, % at 5 µM; 360,000 tested, 0.86% active; KKLEB NF-kB-GFP reporter, PAF-induced, GFP fluorescence overnight;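 active = at least 50% inhibition at 5 µM, scaled per plate between neutral and stimulator controls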;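 also: PAF is a Pseudomonas aeruginosa culture filtrate used as stimulus; plate controls were PAF-stimulated DMSO wells for no effect and unstimulated DMSO wells for full effect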
# LGR2 inh: inhibitors of bursicon-induced Drosophila LGR2 receptor cAMP signaling | HEK293 LGR2, CRE-luciferase, bursicon-stimulated, 4 h | 380,000 tested, 0.35% active | inhibition, % at 9.99 µM;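 active = drop in luminescence signal, shown as inhibition above about 50% in the replicate tests, limit read from the data, passing the limit was not always enough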;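 also: agonist challenge used bursicon conditioned medium at about half maximal strength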
# HSP90 refold inh: inhibitors of HSP90 luciferase refolding in rabbit reticulocyte lysate; luciferase refolding luminescence, 3 h; inhibition, % at 5.6 µM; 290,000 tested, 0.91% active; AID 1789;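 active = inhibition above the screen-wide mean plus 3 SD, computed separately per campaign, cut at about 16% in these data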;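 also: 0% = DMSO wells and 100% = 60 µM geldanamycin wells; inhibitors lower the luminescence because luciferase stays unfolded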
# Mdm2 MdmX PPI: disrupts the human Mdm2-MdmX interaction | AID 485346 | inhibition, % at 8 µM | 330,000 tested, 3% active | SaOS-2 split-luciferase Mdm2/MdmX complementation, luminescence;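 active = inhibition of at least 50% at 8 µM in the primary screen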
# Peg3 prom inh: reduces Peg3 promoter-driven luciferase expression in HeLa; HeLa PEG-Prom luciferase reporter, luminescence, overnight; inhibition, % at 20 µM; 360,000 tested, 1.7% active; AID 588405;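 active = inhibition of at least 50% at 20 µM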
# Mdm2 MdmX conf: confirmation of human Mdm2/MdmX interaction inhibitors; shares compounds with Mdm2 MdmX PPI; Mdm2-MdmX binding, luminescent assay; inhibition, % at 8 µM; 10,000 tested, 55% active; in the data active = inhibition above about 40%
# FLuc counter: inhibits full-length luciferase, flagging false Mdm2/MdmX hits; 6,200 tested, 77% active; inhibition, % at 8 µM; SaOS-2 full-length luciferase counterscreen, luminescence; shares compounds with Mdm2 MdmX PPI; AID 504607;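 active = mean inhibition at 8 µM reaching about 37%, which flags the compound as non-specific, limit read from the data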;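 also: p53-null SaOS-2 cells with luciferase driven by a doxycycline-inducible promoter; compound on cells about two nights before reading with doxycycline added after day one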
# Active calls of the source: *; / = no result shown. Only some compounds are listed: those with a hit (about 3.6% of all), similar ones and a draw of the others.
SMILES,KKLEB tox,CF NFkB block,LGR2 inh,HSP90 refold inh,Mdm2 MdmX PPI,Peg3 prom inh,Mdm2 MdmX conf,FLuc counter
COc1ccc(CN(C)C[C@@H]2OCCCC[C@H](C)Oc3ccc(NC(=O)NC4CCCCC4)cc3C(=O)N([C@H](C)CO)C[C@H]2C)cc1,/,/,8,/,/,/,/,/
O=C(CCl)NC1CCCc2ccccc21 (stereo unspecified),5,-17,8,-2,58*,17,20,/
COC(=O)c1ccc(C2C(C#N)=C(N)Oc3cc(N)ccc32)cc1 (stereo unspecified),-10,12,-12,2,16,33,/,/
CN(C)CCCN(C(=O)c1ccc2ccccc2c1)c1nc2cc3c(cc2s1)OCO3,0,4,7,2,77*,3,46*,61*
CC(=O)OCc1cc(-c2nc3ccccc3[nH]c2=O)nn1-c1ccc(Cl)cc1,8,-2,-1,0,0,13,/,/
Cc1nn(-c2ccccc2)c(C)c1/C=N/NC(=O)c1cc(-c2cccs2)[nH]n1,-24,48,/,2,70*,9,56*,78*
NC(=S)NN=C1c2cc(OCCN3CCOCC3)ccc2-c2ccc(OCCN3CCOCC3)cc21,-38,-51,104*,-2,60*,107*,25,/
Cc1cccc(N2C(=O)c3cccc4c(N5CCCCC5)c([N+](=O)[O-])cc(c34)C2=O)c1C,-1,5,2,-3,18,17,/,/
COc1cccc(CN(C)C(=O)c2cc(-c3ccc(OC)c(OC)c3)nc3ccccc23)c1,-6,0,0,-5,55*,49,32,/
N/C(=N\OC(=O)N1CCOCC1)c1ccc(Cl)cc1,-1,2,13,3,92*,-69,61*,148*
Cc1c(CCC(C)C)c(=O)n2c([nH]c3ccccc32)c1C#N,-27,45,/,4,73*,27,53*,45*
COc1ccccc1/C=N/N1C(=O)C(CC(=O)Nc2ccc([N+](=O)[O-])cc2OC)SC1=Nc1cccc(C)c1C (stereo unspecified),/,/,6,1,65*,/,47*,78*
CN(C)C(=O)C[C@H]1CC[C@@H]2[C@H](COC[C@@H](O)CN2CC2CCCCC2)O1,/,/,-2,/,/,/,/,/
O=c1c2c(nc3nc(NCc4ccccc4Cl)[nH]n13)CCC2,/,/,8,-5,67*,/,-4,/
COc1ccc(C2CC(c3cccc(Cl)c3)=NN2c2ccc(S(N)(=O)=O)cc2)cc1 (stereo unspecified),2,20,29,/,68*,54*,-3,/
Cc1cc(-c2nc3ncccc3o2)ccc1NC(=O)c1ccc([N+](=O)[O-])o1,-7,16,0,/,/,-6,/,/
CCCCn1c(=N)n(CC(O)COc2ccc(C)cc2)c2ccccc21 (stereo unspecified),-6,-8,/,4,58*,72*,31,/
COC(=O)CCSc1cc(NCCOC(C)=O)c([N+](=O)[O-])c2nonc12,0,17,22,2,-15,10,/,/
Cc1ccc(S(=O)(=O)Nc2cccc(C(=O)NCc3cccnc3)c2)cc1F,-21,17,-1,/,51*,15,76*,62*
CSc1nnc(NC(=O)c2nc(S(=O)(=O)Cc3ccccc3)ncc2Cl)s1,-82*,91*,-16,5,99*,105*,94*,2
CO[C@H]1CN(C)C(=O)c2cc(NS(=O)(=O)c3ccc(Oc4ccccc4)cc3)ccc2OC[C@@H](C)NC[C@@H]1C,/,/,5,/,/,/,/,/
COc1ccc(OCC(=O)Nc2ccccc2N2CCCCC2)cc1,-29,0,15,-3,61*,37,76*,59*
CC1CCN(CCCNC(=O)c2ccc3c(=O)n(Cc4ccc(Cl)cc4)c(=S)[nH]c3c2)CC1,-13,15,-1,-3,88*,114*,38,76*
CO[C@@H]1CN(C)C(=O)c2ccc(NC(=O)Nc3cccc(Cl)c3)cc2OC[C@H](C)NC[C@H]1C,/,/,16,/,/,/,/,/
CC/C(=C(\c1ccc(O)cc1)c1ccc(OCCN(C)C)cc1)c1ccccc1,4,-26,45,1,93*,57*,38,61*

# From PubChem
